Measurements from PubChem BioAssay AID492965 (The Scripps Research Institute Molecular Screening Center, 2010).
The campaign covered roughly 1,100 compounds. About 100 (9.1%) were called active.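 Rule for the calls: active = inhibition above a per-plate limit, the mean inhibition of that plate's test compounds plus 3 SD (cut at about 25% in these data); inactive = the rest.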 The list is a sample of the results.

test: nonselective Gq signaling antagonists, untransfected CHO – cell-based, fluorescence, CHO-K1, triplicate, counter-screen for OX1R antagonist project (AID 492965); details: parental CHO-K1, ATP-induced calcium, Fluo-8 fluorescence; at 5.6 µM; stronger effect = higher value;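 note: 0% = ATP challenge with DMSO and 100% = DMSO without ATP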

Compound | inhibition
c1coc(CNc2ncnc3ccccc23)c1 | 26.1% (active)
Cc1ccc(S(=O)(=O)N2CCN(c3ncnc4ccccc34)CC2)cc1 | 50.8% (active)
COCc1c(C(=O)OCC(=O)Nc2ccc(OC(F)F)cc2)oc2ccccc12 | -3.09% (inactive)
CCC(=O)N(C)C(c1ccccc1Cl)c1nnnn1-c1c(C)cccc1C (stereo not given) | -6.17% (inactive)
COc1ccc(N2CC(C(=O)NCCN3C(=O)S/C(=C\c4cccnc4)C3=O)CC2=O)c(OC)c1 (stereo not given) | -8.16% (inactive)
CN(c1ccccc1)S(=O)(=O)c1cccc(NC(=O)Cc2ccc(Cl)cc2)c1 | 6.81% (inactive)
COc1cccc(/C=N/NC(=O)c2[nH]nc3c2CCc2ccccc2-3)c1O | -10.5% (inactive)
CC(=O)Nc1cccc(OCC(=O)/C=C2\N(C)c3ccccc3C2(C)C)c1 | 6.99% (inactive)
COc1ccccc1CNC(=O)C1CCCN(S(=O)(=O)c2cccc3cccnc23)C1 (stereo not given) | -8.22% (inactive)
S=C(NCc1ccc(Cl)cc1)NC12CC3CC(CC(C3)C1)C2 | 14% (inactive)
CCc1ccccc1OCC(=O)Nc1ccc(C)c(S(=O)(=O)N2CCCCCC2)c1 | 2.45% (inactive)
CC1(C)C2CC=C(/C=N/NC(=O)C3CC3)C1C2 (stereo not given) | -15% (inactive)
O=C1C=C(c2ccc(Cl)cc2)C(=O)N1Nc1ccccc1 | 22.4% (inactive)
O=C(N/N=C/c1sc(N2CCCCC2)nc1-c1cccs1)c1cccnc1 | -6.04% (inactive)
COc1cccc(/C=N/Nc2cc(C)nc(-c3ccccc3O)n2)c1O | -5.66% (inactive)
C=CCn1c(SCC(=O)Nc2nc3ccccc3s2)nnc1-c1ccccc1O | -4.55% (inactive)
CCOC(=O)N1CCN(c2cc(C)c([N+](=O)[O-])cc2F)CC1 | 13.3% (inactive)
NC(=O)C1=C[C@@H](c2ccc3c(c2)OCO3)C[C@@H](OCCCCO)O1 | -5.99% (inactive)
CC(Oc1ccc2ccccc2c1)C(=O)NNC(=S)NC(=O)c1ccco1 (stereo not given) | -8.71% (inactive)
CCn1c(SCC(=O)c2ccc3ccccc3c2)nnc1-c1cccs1 | -8.88% (inactive)
O=C(Cn1[nH]c(=O)c2ccccc2c1=O)Nc1cccc(-c2nnc3n2CCCCC3)c1 | -5.39% (inactive)
COC(=O)c1sccc1NC(=O)CSc1ccccc1NS(=O)(=O)c1cc(Cl)ccc1Cl | 8.36% (inactive)

Compound | inhibition
Cc1cc(N2CCCC2=O)cc(C)c1S(N)(=O)=O | -0.33% (inactive)
CCCCC(=O)NNC(=S)NC(=O)C(c1ccccc1)c1ccccc1 | 34.8% (active)
O=C(Nc1cccc(NC(=O)N2CCN(c3ccccc3)CC2)c1)N1CCN(c2ccccc2)CC1 | 6.96% (inactive)
Cc1ccc(NC(=O)COc2ccc(-n3ccnc3)cc2)cc1Cl | 15.7% (inactive)
CC(C)(C)NC(=O)CN(C(=O)c1csnn1)c1ccccc1-c1ccccc1 | -0.67% (inactive)
Cc1cccc(NS(=O)(=O)c2cccc(C(=O)NNC(=O)c3ccccc3O)c2)c1 | 15.6% (inactive)
COc1ccc(/C=C/C(=O)c2ccc(NS(=O)(=O)c3ccc(C)cc3)cc2)cc1O | 2.08% (inactive)
Nc1nc(COC(=O)CCC(=O)c2ccc(Cl)cc2)nc(Nc2ccccc2)n1 | -7.47% (inactive)
Cc1cc(C(=O)NC2CCCc3c2cnn3-c2cccc(C)c2C)c(C)o1 (stereo not given) | 34% (active)
Cc1cc(C)cc(NC(=O)C2CCCN2S(=O)(=O)c2cccc3cccnc23)c1 (stereo not given) | -10.6% (inactive)
O=C(Nc1cccc2cccnc12)c1cccc(N2C(=O)CCC2=O)c1 | -5.5% (inactive)
O=C(N/N=C/c1c(Cl)[nH]c2ccccc12)c1sc2ccccc2c1Cl | 10.8% (inactive)
O=C1c2ccccc2S(=O)(=O)N1CC(O)Cn1c2ccccc2c2ccccc21 (stereo not given) | 4.28% (inactive)
CCOC(=O)N1CCN(C(=O)c2ccc(S(=O)(=O)Nc3cccc(C(F)(F)F)c3)cc2)CC1 | 9.17% (inactive)
CCOc1ccc(CCNC(=O)C(CC)n2nc(C)n3c(cc4sccc43)c2=O)cc1OCC (stereo not given) | -2.6% (inactive)
O=C(CCCN1CCc2[nH]c3ccc(F)cc3c2C1)c1ccc(F)cc1 | 26.8% (active)
Cc1ccc2c(C)c(C(=O)N(C)CCC3CCCCO3)oc2c1C (stereo not given) | -10% (inactive)
CCOc1ccc(/C=C/C(=O)OCC(=O)c2ccccc2OC)cc1OC | -17.5% (inactive)
CCOC(=O)c1c(-c2ccc(C)cc2C)csc1NC(=O)CSc1nnnn1C | -6.6% (inactive)
O=C(NC(Cc1c[nH]c2ccccc12)C(=O)N/N=C/c1ccc(Br)cc1)c1cccs1 (stereo not given) | 3.66% (inactive)
N#CC(=C1SC=CS1)c1nc(-c2ccccc2)cs1 | -3.94% (inactive)
O=C(OC1CCOC1=O)c1ccc(-c2nc3ccccc3s2)s1 (stereo not given) | 10.7% (inactive)

Compound | inhibition
N#Cc1nc(-c2cccc3ccccc23)oc1N | -11.2% (inactive)
CCCN(CC(=O)Nc1ccccc1OC)C(=O)CCC(=O)c1ccc(F)cc1 | -5.67% (inactive)
COc1ccc2[nH]cc(/C=C(/C#N)S(=O)(=O)c3ccccc3)c2c1 | -11.6% (inactive)
Cn1c(N)c(C(=O)COC(=O)c2ccc3ccccc3c2)c(=O)n(C)c1=O | 1.91% (inactive)
CCOc1cc(/C=C(\C#N)c2nc(-c3cccs3)c(NC(C)=O)s2)ccc1O | 14.1% (inactive)
CCOC(=O)c1cccc(NC(=O)CN(c2ccc(C)cc2)S(=O)(=O)c2c(C)noc2C)c1 | -18.6% (inactive)
Cc1ccccc1S(=O)(=O)N1[C@@H](c2cccc(Cl)c2)C(C(=O)O)=CC[C@H]1c1ccc(Cl)cc1 | 13.3% (inactive)
N#C/C(=C1\CCCN1)c1nc(-c2ccccc2)cs1 | 3.08% (inactive)
CCCc1nc2c(c(=O)c3ccccc3n2C)c(=O)n1C1CCCCCC1 | -3.88% (inactive)
S=c1[nH]nc(-c2cc(-c3ccccc3)n[nH]2)n1/N=C/c1c2ccccc2cc2ccccc12 | -7.45% (inactive)
C/C(N)=C(/C#N)C(=O)COC(=O)c1cc(-c2ccc(C)cc2)nc2ccccc12 | -4.89% (inactive)
COc1cc2ccccc2cc1C(=O)Nc1ccc(N2CCOCC2)cc1 | -8.59% (inactive)
Cc1cccc(NC(=O)Nc2cccc(Oc3c(F)c(F)c(F)c(F)c3F)c2)c1 | 38.9% (active)
N/C(=N\OC(=O)Nc1ccc(Cl)c(Cl)c1)c1ncc(C(F)(F)F)cc1Cl | 14.7% (inactive)
Cc1cc(-c2ccc(C)c(S(=O)(=O)NC(C)Cc3ccco3)c2)on1 (stereo not given) | -8.08% (inactive)
COc1ccc2sc(-c3ccc(N(C)C)cc3)c(C#CCO)c2c1 | -6.95% (inactive)
CC1CCCN(CC(O)COCc2ccccc2)C1 (stereo not given) | -5.68% (inactive)
COc1cc(CN2CC(C)CC(C)C2)cc([N+](=O)[O-])c1O (stereo not given) | 22.2% (inactive)
COc1cccc(C(=O)NC(=O)Nc2nc(C)cc(C(F)(F)F)n2)c1 | -10.8% (inactive)
N#C/C(=C/c1ccc(N2CCCCC2)o1)C(=O)NCCc1c[nH]c2ccccc12 | 31.6% (active)
CCCCCCCC(=O)NC(Nc1ccccc1OC)C(Cl)(Cl)Cl (stereo not given) | -10.6% (inactive)
